Drawing on PubChem BioAssay (NCI), this text covers growth inhibition for 25 molecules.

Assay [1] is described as follows: NCI Yeast Anticancer Drug Screen. Data for the mec2-1 strain (AID 157). The note with it: S. cerevisiae mec2-1 strain, hits give high values; at 50.0 µM unless noted. An outline of the steps: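 Yeast mec2-1 mutant treated with compound. Readout: growth inhibition vs vehicle controls.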
A short description of assay [2]: NCI Yeast Anticancer Drug Screen. Data for the sgs1 mgt1 strain (AID 161).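 Note: 0% = growth of cultures given vehicle only.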 The note with it: S. cerevisiae sgs1 mgt1 strain, hits give high values; at 50.0 µM unless noted. The method, boiled down:
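Inhibition of yeast growth, normalised to vehicle-treated controls, is reported for a strain bearing genetic alterations in DNA damage repair.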

The nature of assay [3]: NCI Yeast Anticancer Drug Screen. Data for the cln2 rad14 strain (AID 165).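 Note: 0% = growth equal to vehicle treated cultures.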 As to conditions: S. cerevisiae cln2 rad14 strain, hits give high values; at 50.0 µM unless noted. An outline of the steps:
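cln2 rad14 yeast strain; compound exposure; growth inhibition read vs vehicle controls.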

Assay [4] is described as follows: NCI Yeast Anticancer Drug Screen. Data for the bub3 strain (AID 167). The note with it: S. cerevisiae bub3 mutant strain, hits give high values; at 50.0 µM unless noted. The method, boiled down: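 Inhibition values come from growth of compound-treated mutant yeast normalised to vehicle-treated controls.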
The nature of assay [5]: NCI Yeast Anticancer Drug Screen. Data for the mlh1 rad18 strain (AID 175). As to conditions: S. cerevisiae mlh1 rad18 strain growth inhibition, hits give high values; at 50.0 µM unless noted. The method, boiled down: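 Yeast w/ defined DNA-repair lesions; compound exposure; growth vs vehicle controls → % inhibition.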

Structures are written as SMILES. About 79,000 compounds went through this panel and 15% of them were active in at least one assay; those are over-represented in the sample as a whole. A number with no mark means an inactive call. Active and inactive are the calls of the source. Cut-off read from the data, not from the text of the source: active = growth inhibition above about 70%; inactive = the rest.

In the case of `CN(C)C(=S)S(=O)(=O)c1ccccc1`, the growth inhibition in assay [1] is 75.8% (active); in assay [2], 81.2% (active); in assay [3] it was 25.2%; in assay [4], 85.6% (active); in assay [5] it was 91.2% (active).
For the molecule `CCOc1nc(=O)n(C2OC(CO)C(O)C2O)s1` (stereo not given), the growth inhibition in assay [1] is -1.35%; in assay [2], -3.7%; in assay [3], -34.1%; in assay [4], -5.65%; in assay [5], 2.5%.
In the same order, the values of `CCOC(=O)NC(=O)c1cn(CCSCCOC(=O)NCCCCCCNC(=O)OCCSCCn2cc(C(=O)NC(=O)OCC)c(=O)n(C)c2=O)c(=O)n(C)c1=O` are -10.6%, -29.7%, 7.9%, -0.35% and -18.4%.
With `N/N=C1\C(=O)N(C2CCCCCC2)C(=O)C1C(=O)NC1CCCCCC1` (stereo not given), the growth inhibition in assay [1] was -32.6%; in assay [2] it was -7.2%; in assay [3] it was -68.7%; in assay [4], -18.8%; in assay [5] it was -26.2%.
In the same order, the values of `C=C=C(C)[Si](C)(C)C` are 3.85%, -29.9%, -3.25%, -51.5% and -45.9%.
For the molecule `ClCCN1CCOC1=Nc1ccc2c(c1)CCCC2`, the growth inhibition was -16.9% in assay [1]; 2.6% in assay [2]; 4.4% in assay [3]; -7.25% in assay [4]; -49.2% in assay [5].
Regarding `COc1cccc(/C=C/c2ccnnc2)c1`, the growth inhibition in assay [1] was -2.8%; in assay [2], -7.55%; in assay [3], -7.65%; in assay [4] it was 16.9%; in assay [5] it was -3.85%.
The like results for `Brc1ccccc1C#Cc1ccccc1Br` were, in that order, -4.6%, 16.3%, -1.25%, 10.1% and 19.1%.
Regarding `CCN(CC)CCNc1cc(OC)c(OC)cc1[N+](=O)[O-]`, the growth inhibition in assay [1] is 14.4%; in assay [2], 5.7%; in assay [3], -7.45%; in assay [4], -0.45%; in assay [5], -15%.
Take `S=c1[nH]nc(-c2ccccc2Cl)o1`: the growth inhibition in assay [1] was -17.7%; in assay [2] it was -47.8%; in assay [3] it was -21.2%; in assay [4] it was -4.75%; in assay [5], -66.2%.
The like results for `COC(=O)C1=CO[C@@H](OC2OC(CO)C(O)C(O)C2O)[C@H]2[C@@H]1C=C[C@@]21C=C([C@H](C)OC(=O)/C=C/c2ccc(OC3OC(CO)C(O)C(O)C3O)cc2)C(=O)O1` (stereo not given in full) were, in that order, -18.6%, -20.1%, -6.15%, 2.65% and -20.1%.
In the same order, the values of `Cc1ccc2cc(-c3ccccc3)[nH]c2c1` are -11.2%, -13.6%, -13.4%, -33.6% and -55%.
The like results for `COc1ccc2c(c1)CCC1=C2CCC2(C)C1=CCS2(=O)=O` (stereo not given) were, in that order, -5.6%, -7.9%, 22.6%, 8.45% and -1.9%.
`C=C(C)C(C)/C(C)=N/NC(N)=O` (stereo not given) (tested in a mixture with another compound): the growth inhibition in assay [1] was 3.3%; in assay [2], -5.75%; in assay [3], 10.4%; in assay [4], 10.6%; in assay [5] it was -15.8%.
On to `NC(=S)/N=C(/c1nc2ccc(Cl)cc2[nH]c1=O)C(O)c1ccccc1Cl` (stereo not given), for which the growth inhibition in assay [1] is -21.8%; in assay [2] it was -20.2%; in assay [3], 4.35%; in assay [4] it was 22.5%; in assay [5], 5.75%.
The like results for `CN1CCN(C2c3ccccc3OC(C)(C)C2O)CC1` (stereo not given) were, in that order, -14%, -14.8%, -25.8%, -15.7% and 8.8%.
In the same order, the values of `CN1C=C(C(N)=O)Cc2ccsc21` are -10.8%, -15.8%, -8.95%, -17.1% and -18.5%.
The like results for `CC(=O)OC1CC2C3CCc4cc(O)ccc4C3CCC2(C)C1` (stereo not given) were, in that order, -15.8%, -8%, 6.7%, -0.05% and 3.2%.
For the molecule `CSC1=NC(C(N)=O)C(N)N1C` (stereo not given), the growth inhibition in assay [1] was -16.4%; in assay [2], 6.3%; in assay [3], 17.4%; in assay [4] it was 1.35%; in assay [5], 12%.
The like results for `CC[N+]1(CN2CCCCC2)CCCCC1` were, in that order, -2.8%, 4%, -7.4%, -22.6% and 37.6%.
The like results for `O=S(=O)(N/N=C/c1cccc(Cl)c1Cl)c1ccccc1` were, in that order, 3%, 4.4%, -37.6%, 3.5% and 21.5%.
In the case of `O=C1C=CC(=Nc2ccc3c(c2)-c2ccccc2C3)O1`, the growth inhibition in assay [1] was 21%; in assay [2] it was 5.05%; in assay [3], -9.9%; in assay [4] it was 1.35%; in assay [5], 12.1%.
The like results for `N#CC(C(=O)NN)C1CCCCC1` (stereo not given) were, in that order, -22%, -2.95%, -0.1%, -33.8% and -11.7%.
The like results for `CC(=O)OC1CCC(C(C)(C)C)CC1` (stereo not given) were, in that order, -41%, -19.2%, 2.5%, -28.2% and -15.8%.
In the same order, the values of `N=C(N)CCNC(=O)C1CCC(N)=N1` (stereo not given) are -17.8%, -13.9%, 56.4%, -28.1% and -13.6%.
